The full ranking holds about 33,000 sequences; the median of “E-score (-0.5 to 0.5)” is about -0.017, and the highest 2% start at about 0.3. The entries come from a sample that favours the highest values as a whole.
target: T1, Sut1 (UniProt P53032); test: PBM E-score (8-mer binding enrichment) (E-score (-0.5 to 0.5)); higher = stronger / more preferred TF binding; conditions: protein concentration: 200 nM; construct: GST-full length
T1 sequence: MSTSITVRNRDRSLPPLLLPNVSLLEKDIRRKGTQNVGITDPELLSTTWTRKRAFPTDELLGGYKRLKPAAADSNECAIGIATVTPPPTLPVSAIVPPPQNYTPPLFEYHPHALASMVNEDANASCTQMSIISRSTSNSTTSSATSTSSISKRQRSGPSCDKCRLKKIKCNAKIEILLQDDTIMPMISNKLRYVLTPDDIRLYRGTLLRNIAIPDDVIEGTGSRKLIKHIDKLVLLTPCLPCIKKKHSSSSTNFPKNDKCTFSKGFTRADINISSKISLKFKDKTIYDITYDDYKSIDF
Method: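 Universal 'all 10-mer' protein binding microarrays (Agilent AMADID 015681) probed with GST-tagged S. cerevisiae TFs (full-length or DBD) made by in vitro transcription/translation (PURExpress), about 100-200 nM. Bound TF was detected with fluorescent anti-GST. Each ungapped 8-mer (which stands for itself and its reverse complement) is scored by the PBM enrichment score (E-score), a modified Wilcoxon-Mann-Whitney statistic from -0.5 to +0.5, computed with the Universal PBM Analysis Suite. Scale: above 0.35 generally sequence-specific binding.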

Sequence	PBM E-score
AAAACTTG	0.143
GGGAGAAA	-0.0502
GTAACGCA	0.021
CTCCCGAA	-0.0868
ATGATTTC	0.299
CATTCTCC	0.118
ACCCAGGA	-0.13
CGAGCGTC	-0.241
CATAGCCC	-0.196
ACCTCCGT	0.165
TAAGATCA	0.0673
GGACCGGA	0.34
AATCTCCT	0.147
GCAACGGC	-0.0987
AGATTGCC	-0.043
AAAATTTT	0.236
GGGAATAC	-0.0577
CGGAGCAC	0.175
TAATTAGA	0.218
AGTAGTGC	-0.185
AAATGTAG	0.0326
GACTCCGA	0.486
CGGAGCCC	0.183
TAGTGCGA	-0.0645
GAGCCGGA	0.254

Sequence	PBM E-score
GATTCGCA	0.113
GAGGAGTA	-0.0389
AGTCGGAA	0.243
AGTCCCAG	-0.199
ATATACTC	0.197
AACAAATT	0.306
AGTCGGAT	0.173
GACTACGA	0.0667
ATGCGGAG	0.259
CCGGGTTC	-0.0363
GTATCGGA	0.281
AATCCGAG	0.0276
CTCAAGCC	-0.126
CCCGAAGG	-0.0908
GCGACTAA	-0.0293
CCCTCAGA	-0.309
AGTCCGCG	0.435
CACTCCTC	-0.176
ATATACAA	0.256
ATACTGGG	-0.138
ACGTATTC	-0.0472
AATTTCGG	0.242
TGATATAA	0.222
AATCGGAG	0.396
AGGACCTC	-0.0609

Sequence	PBM E-score
CTGGAGCC	-0.204
AGCCCGGC	0.00111
ACTGTGAC	-0.142
AAATGATT	0.311
TCGGACAA	0.367
GCTCGATA	-0.105
ACGGAAAA	0.243
TCCGTAGA	0.361
ATCCGATC	0.18
CAGAAGAC	-0.17
ATTACGGA	0.353
AGGAGCTA	-0.155
AATCAAGA	0.0025
AAGTTGCG	0.108
ACTGTGTA	0.0481
CATGCAGA	-0.15
GCATATCC	-0.196
GTCACAAC	-0.0323
CCTCCGTC	-0.0539
AGTGCTCA	-0.105
GCACAGTA	-0.0754
AATTTCTA	0.285
ACTTATAT	0.325
CATAAGGA	-0.134
ACACTCCT	-0.0674

Sequence	PBM E-score
AGTCTCCC	-0.0841
CAATTCCC	0.072
CGGTTTTC	0.176
ATTCTCAG	0.00054
CTCCGGTA	0.413
AGGAATTA	0.137
ATACGGAG	0.362
GTCCGTTA	0.376
TCTCGGAA	0.215
AACGGACA	0.24
ATAGTCCC	-0.206
TCATCGAA	0.0449
AATAGCTG	0.0185
AGGTCCGG	0.461
CCTTTGAA	-0.0516
GGTCCCGA	0.093
ATCCGTCA	0.0376
ACGGAGAT	0.435
CATAAATA	0.168
GTCTTAAA	0.00721
ATGACTGC	0.00267
CCGGAGTA	0.49
GTTCGACA	-0.0722
TACAAATA	0.303
ATAAATAC	0.275

Sequence	PBM E-score
AACGGAAA	0.327
TCATACAA	0.304
CCATTCGG	0.00649
CAGTCACA	-0.17
ATTTATCG	0.191
CATGAGCC	-0.195
TGTATAAA	0.157
CCGGAAAC	0.245
CATGTCTC	-0.0334
ACATCAAT	0.201
AGACTTAC	-0.0551
GGAACCTA	-0.00606
AGAAAAAG	0.138
GAGACGAA	-0.0447
AGCACGCG	0.0217
GACCCGTC	-0.239
ATCGGAGC	0.358
TAATATCA	0.306
CGTAGGCA	-0.169
TTATACAA	0.326
CATTGAAA	0.249
ATTAGATG	0.303
ACATCGGA	0.351
TCTAATAA	0.173
ACCTGATC	-0.177

Sequence	PBM E-score
CTATCCAA	0.057
ACACTGGT	-0.102
CTATCTCC	0.114
AATAATTA	0.329
AGGATCGC	-0.214
AAAGGGTA	-0.054
CATAATTA	0.317
AAAAGCAA	0.242
AACTCGGA	0.341
CCAACCAG	-0.187
AGATATAC	0.0915
CACGGACA	0.153
CACCCCGA	0.134
GCTCCCCC	-0.444
CTCCGATC	0.38
CTTCGGGC	-0.277
ATCACGGG	-0.0946
AGACTCCT	-0.142
GGCACTCA	-0.374
AGGAGAAC	-0.0513
AATTGACC	0.0635
ATATAACG	0.299
TATAATCA	0.203
ACGGTGCC	-0.0952
GTATATAC	0.316

Sequence	PBM E-score
ATATATAC	0.31
TGATTTAA	0.3
CGGAGTGC	0.468
AATCGGAC	0.338
GCTCCGTA	0.291
ACTCATAC	0.0873
GGTTTATA	0.0479
GACTCGGC	-0.033
CGGGAGCA	-0.0121
CTAACTAA	0.142
CTCCGGTC	0.418
AAAAATTC	0.235
AACTAACC	0.336
CTAAATAG	0.0251
GGAAAATA	0.226
AAGAAATT	0.313
CTAACTGA	0.0767
ATTACATA	0.154
ACGAGTGA	-0.115
AATAGGCC	0.0314
GAGTGAAC	-0.111
CATCGAAC	-0.0517
CTCCTAAG	-0.111
GTGGGGAA	0.0142
ATAAGTCC	0.317

Sequence	PBM E-score
ATATGAGG	-0.0891
AGCCCCAA	-0.358
TGTCAGAA	-0.0161
CACCTTGC	0.00165
CTTTAATC	0.183
GCCCGAAC	-0.00475
GAGTCCGC	0.282
AGTACGGA	0.374
ATTATAAG	0.193
CAATTTAA	0.317
CCTGCTAC	-0.0632
ATTTTGTA	0.318
ATTGAATC	0.00919
CATCTTCG	-0.0746
ACTTGGGG	-0.203
AACCCGAT	-0.0428
GATACTAA	0.141
TGAACCCA	-0.00171
AGGTCGAG	-0.257
GAATTCAC	0.0262
ACGGACTA	0.431
CCTTCAGA	-0.0889
CCCGACAA	0.173
AATCACAT	0.139
AAATAATC	0.235

Sequence	PBM E-score
GATACGCA	-0.141
AGCGCACC	-0.0534
CATTGCTC	0.1
GACCGAAC	0.0271
AGACTCAA	-0.0327
ACTATTCT	0.0103
ATTTGCTC	0.141
GCGCAAGC	-0.234
ACGGGTGA	-0.0761
ACTAGGCC	-0.243
ATCAAGAG	0.117
CCTCGGGC	-0.209
AGTTCGGC	0.126
GTAACGTA	0.0551
TATTCCCA	0.139
AAGAAGGA	0.0609
GTTTCGAA	0.0889
CGAGGAAG	0.0543
AACTATAA	0.204

— the supplement of paper PMC3334620
